Data from PubChem BioAssay AID1063 (University of Pittsburgh Molecular Library Screening Center, 2008).
The whole screen tested about 200,000 compounds, of which about 18,000 (9%) were called active. Only a selection was taken, and actives are over-represented in it overall. A number with no mark means an inactive call. Cut-off read from the data, not from the text of the source: active = inhibition above about 50%; inactive = the rest.

Test: antileishmanial activity against promastigotes – primary screen (AID 1063);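 note: promastigotes grown with compound for 44 hours at 28 °C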
Conditions: Leishmania major promastigotes, resazurin fluorescence viability; at 10 µM; hits give high values
Work on `CCCNC(=O)c1ccccc1NC(=O)CSCc1ccc(OC)cc1` yielded an inhibition of 9.43%.
Work on `COc1ccc(C(C)=O)cc1CSc1nc2nc(C)cc(C)n2n1` yielded an inhibition of -4.13%.
Work on `O=C(Cn1c(-c2cscn2)nc2ccccc21)Nc1ccc(Cl)cc1` yielded an inhibition of 16.4%.
Work on `CC(=O)c1c(-c2ccccc2)c2ccccc2[nH]c1=O` yielded an inhibition of -2.95%.
For `CC1CCCCN1S(=O)(=O)c1ccc(C(=O)Nc2nnc(-c3cccs3)o2)cc1` (stereo unspecified), the inhibition was 99.6% (active).
In the case of `COC(=O)Cc1ccc(OCC(=O)Nc2ccc(OC(F)(F)F)cc2)cc1`, the inhibition is reported as 54.1% (active).
Work on `CCOC(=O)c1c(NC(=O)C2CCN(S(=O)(=O)c3ccc(Cl)cc3)CC2)sc2c1CCCC2` yielded an inhibition of 6.41%.
Molecule `Cn1c(=O)c2c(ncn2CC(=O)N/N=C/c2cn[nH]c2-c2ccc(F)cc2)n(C)c1=O` has an inhibition of -7.31%.
Molecule `COc1ccc(C2CC(c3ccccc3)=NN2C(=O)c2ccc(Cl)c([N+](=O)[O-])c2)cc1` (stereo unspecified) has an inhibition of 31.9%.
Molecule `COc1ccc(NC(=O)c2ccccc2CC[N+](=O)[O-])cc1` has an inhibition of 13.1%.
`Cc1ccc(NC(=O)Nc2ccc3oc(C)nc3c2)cc1` showed an inhibition of 2.15%.
In the case of `CC(=O)Nc1ccc(NC(=O)COc2ncnc3ccccc23)cc1`, the inhibition is reported as -2.61%.
With `Clc1ccc(-c2cc(C3CCNCC3)[nH]n2)c(Cl)c1` the inhibition was 94.3% (active).
Molecule `Cc1ccc(-c2csc(-c3c[nH]c4ccccc34)n2)cc1` has an inhibition of -3.69%.
With `Cc1nc2sc3c(c2c(=O)n1NC(=O)CCl)CCCC3` the inhibition was -0.99%.
In the case of `O=C1CCCCC(=O)c2ccccc2N1`, the inhibition is reported as 0.26%.
With `CC(=O)Nc1cccc([N+](=O)[O-])c1` the inhibition was -0.87%.
With `CCNS(=O)(=O)c1ccc(NC(=O)Nc2cccc(OC)c2)cc1` the inhibition was 3.37%.
Molecule `Cc1ccc(-c2csc3nnc(SCC(=O)NCc4ccco4)n23)cc1` has an inhibition of -1.56%.
`O=C(Nc1cccnc1)c1ccc(Cl)c([N+](=O)[O-])c1` gave an inhibition of 1.22%.
For `COc1ccc(C(c2nnnn2C2CCCCC2)N2CCN(c3ccccc3F)CC2)cc1` (stereo unspecified), the inhibition was 96.8% (active).
Molecule `CCOC(=O)C1CCCN(C(=O)/C=C/c2ccc(OC)cc2)C1` (stereo unspecified) has an inhibition of 7.27%.
In the case of `O=S1(=O)CCC(NC(=S)SCc2ccccc2Br)C1` (stereo unspecified), the inhibition is reported as 89.6% (active).
With `C/C(=N\NC(=O)c1cccc(N2CCCC2=O)c1)c1ccc(N)cc1` the inhibition was -3.01%.
In the case of `O=C(CCNC(=O)Cn1ccc2ccccc2c1=O)NCCC1=CCCCC1`, the inhibition is reported as -3.42%.
`COCC(C)NC(=O)c1ccc(Cl)c(Cl)c1` (stereo unspecified) gave an inhibition of -3.5%.
In the case of `COc1ccc(C)cc1Nc1nc(-c2c(C)[nH]c3ccccc23)cs1`, the inhibition is reported as 97.8% (active).
`CN(C)/C=C(/C(=O)c1ccc(F)cc1)S(=O)(=O)c1ccc(F)cc1` gave an inhibition of -1.08%.
In the case of `CN(C)c1ccc(/C=N\S(=O)(=O)c2ccccc2)cc1`, the inhibition is reported as 51.7% (active).
With `CCOC(=O)C1CCN(C(=O)Cn2cc(C#N)c3ccccc32)CC1` the inhibition was 0.22%.
Molecule `CC(Sc1nc2cc(Cl)ccc2s1)C(=O)Nc1ccc2c(c1)OCO2` (stereo unspecified) has an inhibition of 3.45%.
In the case of `CN(Cc1nc2ccccc2c(=O)[nH]1)Cc1cc(=O)oc2ccc3ccccc3c12`, the inhibition is reported as 14.2%.
`O=C(O)CSc1nccc2ccccc12` showed an inhibition of -6.68%.
`N#Cc1nc(COc2ccc(-c3ccccc3)cc2)oc1NCc1cccnc1` gave an inhibition of 7.49%.
Molecule `COc1ccc(OC)c(Cc2nnc(CCC(=O)NC3CCCC3)o2)c1` has an inhibition of -0.8%.
Work on `O=C(CSc1nnc(-c2cccs2)n1-c1ccccc1)N1CCN(C(=O)c2ccco2)CC1` yielded an inhibition of -10.5%.
For `CCOC(=O)C1CCCN(C(=O)c2sc3nc(C)nc(N4CCOCC4)c3c2C)C1` (stereo unspecified), the inhibition was -2.76%.
`C=CCn1c(N)c(S(=O)(=O)c2cccs2)c2nc3ccccc3nc21` showed an inhibition of 4.67%.
With `Cn1c(N)c(C(=O)COC(=O)c2cnc(Cl)c(Cl)c2)c(=O)n(C)c1=O` the inhibition was -4.42%.
For `O=C(Nc1c2c(nc3ccccc13)CCCC2)c1ccccc1Br`, the inhibition was 6.31%.
`CC(=O)N1N=C(c2ccccc2)OC1c1cccnc1` (stereo unspecified) gave an inhibition of -2.61%.
For `CC(=O)NCCC(=O)Nc1nc(C)c(Cc2ccc3c(c2)OCO3)s1`, the inhibition was 55.9% (active).
Work on `CCOc1ccc(Br)cc1S(=O)(=O)N1CCC(C(=O)O)CC1` yielded an inhibition of -5.93%.
Molecule `O=C(Nc1cccn(Cc2ccccc2Cl)c1=O)NC1CCCCC1` has an inhibition of 17.9%.
In the case of `O=C(c1c(Cl)nc2sccn12)N1CCCc2ccccc21`, the inhibition is reported as -2.07%.
With `O=C(Nc1cccc2ccccc12)N1CCN(Cc2ccc3c(c2)OCO3)CC1` the inhibition was 24.5%.
`Cc1ccc(N(C(=O)Cc2cccs2)C2C=CS(=O)(=O)C2)cc1Cl` (stereo unspecified) showed an inhibition of 3.36%.
For `COc1ccc(/C=N/NC(=O)c2ccncc2)cc1CN1CCCc2ccccc21`, the inhibition was 63.4% (active).
For `CC/C(Cc1ccccc1)=N/NC(=O)CCn1nnc2ccccc21`, the inhibition was -2.64%.
For `Cc1cc(C)c(S(=O)(=O)NCCCN2CCOCC2)cc1Br`, the inhibition was 94.6% (active).
`COC(=O)c1cccnc1NC(=S)NC(C)C` gave an inhibition of -3.71%.
With `c1ccc2c(c1)CSc1sccc1C2=C1CCNCC1` the inhibition was 58.3% (active).
Molecule `CCn1ccnc1CN(C)Cc1nc(-c2ccc3c(c2)OCO3)no1` has an inhibition of 1.95%.
For `Cc1cc(C)n(CCNCc2c(C(=O)N3C[C@@H](C)O[C@@H](C)C3)nc3ccc(Cl)cn23)n1`, the inhibition was -6.81%.
`CC(=O)NCC(=O)N1CCCC(C(=O)c2ccc3c4c(cccc24)CC3)C1` (stereo unspecified) showed an inhibition of 1.15%.
For `CCN(CCn1cccn1)Cc1cn[nH]c1-c1ccc(OC)cc1F`, the inhibition was 2.85%.
In the case of `O=C(COC(=O)c1n[nH]c2ccccc12)NCc1ccccc1`, the inhibition is reported as 3.11%.
For `CC(=O)NC(Cc1ccccc1)C(=O)NC1CCN(c2ncccc2[N+](=O)[O-])CC1` (stereo unspecified), the inhibition was 57.3% (active).
`O=C(Oc1cccc(NC2=NS(=O)(=O)c3ccccc32)c1)c1ccncc1` showed an inhibition of -2.71%.
For `CN(C)S(=O)(=O)Oc1ccccc1C(=O)Nc1ccccc1Cl`, the inhibition was 3.48%.
For `COc1ccc2nc(SCc3ccccc3)nc(C)c2c1`, the inhibition was -8.99%.
`COc1ccc(-c2nc3cnccn3c2NC(C)(C)CC(C)(C)C)cc1O` gave an inhibition of 32.8%.
In the case of `CCN(c1ccccc1)S(=O)(=O)c1ccc(C(=O)Nc2nccs2)cc1`, the inhibition is reported as 72.2% (active).
With `Cc1ccccc1NC(=O)c1ccc(COc2ccc3c(C)cc(=O)oc3c2)cc1` the inhibition was -4.07%.
For `Cc1cccc(OCC(O)CN2CCN(CCN3C(=O)c4cccc5cccc(c45)C3=O)CC2)c1C` (stereo unspecified), the inhibition was 99.9% (active).
For `Cc1cc(C)c2[nH]c(=O)c(C(c3nnnn3Cc3ccc4c(c3)OCO4)N3CCCC3)cc2c1` (stereo unspecified), the inhibition was 27.4%.
For `CN(CC(=O)NCCc1ccccc1)S(=O)(=O)c1cnc[nH]1`, the inhibition was 57.7% (active).
In the case of `CN1CCN(C(=O)CCc2nc(-c3ccc(Cl)cc3)no2)CC1`, the inhibition is reported as -4.14%.
For `CC(=O)Nc1ccc(NC(=O)CSc2nnc(COc3ccccc3C)n2CC2CCCO2)cc1` (stereo unspecified), the inhibition was -3.47%.
`Cc1coc(C)c1C(=O)CC1(O)C(=O)N(C)c2ccc(Cl)cc21` (stereo unspecified) showed an inhibition of 1.6%.
With `COC(=O)c1c(CCl)noc1C(=O)NC(C)C` the inhibition was 100% (active).
In the case of `O=C(CCl)N(Cc1cccc([N+](=O)[O-])c1)c1cccc(Cl)c1`, the inhibition is reported as 101% (active).
With `O=C(C[n+]1ccccc1)N/N=C/c1ccc(O)cc1` the inhibition was -6.86%.
Molecule `Cc1ccc(C)c(NC(CC(=O)c2ccccc2)C(=O)OCC(=O)c2cccs2)c1` (stereo unspecified) has an inhibition of 17.1%.
`Cc1cccc(C(=O)NCCCN2CCCC2=O)c1` showed an inhibition of -4.51%.
In the case of `O=C(NCCOc1ccccc1)c1ccccc1`, the inhibition is reported as -1.77%.
With `CC(C)(C)n1nc2c(c1NC(=O)c1cc3ccccc3o1)CSC2` the inhibition was 1.01%.
Work on `COC(=O)c1c(NC(C)=O)sc(C(=O)Nc2ccccc2OC)c1C` yielded an inhibition of -6.26%.
Work on `Brc1ccc2nc(N3CCCC3)sc2c1` yielded an inhibition of 17%.
With `CC(C)C(=O)Nc1cccc(NC(=O)c2ccc([N+](=O)[O-])cc2Cl)c1` the inhibition was 6.59%.
Work on `CCC(C)c1ccc(NC(=S)NCc2ccccn2)cc1` (stereo unspecified) yielded an inhibition of -0.38%.
`CS(=O)(=O)Nc1ccc(C2=NN(S(C)(=O)=O)C(c3cccs3)C2)cc1` (stereo unspecified) gave an inhibition of 0.6%.
With `O=C(c1ccc(OC2CCN(Cc3ccccn3)CC2)cc1)N1CCCCCC1` the inhibition was 39.9%.
Work on `COc1ccc(C/C(N)=N/OC(=O)c2ccco2)cc1OC` yielded an inhibition of -5.88%.
In the case of `COc1cccc(/C=C/C(=O)Nc2ccc3c(c2)OCCO3)c1`, the inhibition is reported as 13.7%.
`Cn1cc(CN2CCC(C(O)CCc3ccccc3)CC2)c(-c2ccccc2F)n1` (stereo unspecified) showed an inhibition of -2.53%.
Work on `CC(C)C(NC(=O)C1CCC(C(C)(C)C)CC1)C(=O)NCCCN1CCCCC1` (stereo unspecified) yielded an inhibition of 4.42%.
`COc1ccc(C(C(=O)NC2CCCCC2)N(C(=O)CCl)c2ccccc2Cl)cc1` (stereo unspecified) showed an inhibition of -1.95%.
With `O=C(COc1ccc(Cl)cc1)NCc1nnc(SCC(=O)NCC2CCCO2)o1` (stereo unspecified) the inhibition was -8.43%.
For `O=C(COC(=O)C12CC3CC(CC(O)(C3)C1)C2)NC12CC3CC(CC(C3)C1)C2`, the inhibition was 17.4%.
`CC(C)n1c(C(O)c2ccccc2)nc2ccccc21` (stereo unspecified) showed an inhibition of 5.37%.
`O=C(COC(=O)CCc1ccc(S(=O)(=O)N2CCOCC2)cc1)Nc1cccc(Cl)c1` showed an inhibition of -4.95%.
`CCN(CC)c1ccc2c(Nc3ccccc3)c(C=O)c(=O)oc2c1` showed an inhibition of -4.13%.
With `COc1ccc(C2OCC3(CO2)SC(=O)NC3=O)cc1OC` (stereo unspecified) the inhibition was -7.62%.
`O=C(CC(=O)N/N=C\c1ccc(F)cc1)NCCc1ccccc1` showed an inhibition of -0.64%.
With `O=C(CSc1nc2ccccc2o1)N1CCN(c2ccc(Cl)cc2)CC1` the inhibition was 0.01%.
